Here are results for 30 sequences from the OligoGym collection.

What all share (test): pooled miR-30 sensor sort-seq; sequence = guide strand
Common to all, as to settings: shRNA

Assay [1] addresses CMPK2.
The target of assay [2] is CMYA5.
Assay [3] addresses CNOT1.
The target of assay [4] is COL4A3BP.
The target of assay [5] is COPS7A.
Assay [6] concerns the target CRTAM.
For assay [7], the target named is CSGALNACT1.
The target of assay [8] is CSH1.
In assay [9] the target is CYLC1.
The target of assay [10] is CYSLTR1.
Assay [11] addresses CYP4V2.
Assay [12] addresses CYP4A22.
Assay [13] has as its target CYTH1.
Also: reference of the scale not given here.

Turning to TGACTTTAAGAGGACAGCCTTA, the sensor-assay potency score (higher = more potent) in [1] is -1.08.

Take TTACTTCTTGATCATCTTGTGG: in assay [2], the sensor-assay potency score (higher = more potent) was -0.871. For the sequence TTATATGTAACTCTTTATCAGG, the sensor-assay potency score (higher = more potent) in assay [3] was -0.895. Same read-out and setting: under TACAGTTAAATACTTCTCGTTC stands -0.0593. In turn, TTGCATAGAATGTTGTCCCTGC had a sensor-assay potency score (higher = more potent) in [4] of 0.716. For the sequence TGAACCTAGGATTATCAGCTGG, in assay [5], the sensor-assay potency score (higher = more potent) was -0.856. In the case of TTTTGCTTTCTGATAACTGAAG, the sensor-assay potency score (higher = more potent) in [6] is -1.15. Sequence TTGGACTGCATGCACATCTTGT had a sensor-assay potency score (higher = more potent) in [7] of -0.464. In the case of TTGATGTCCAGATCAAACCCAC, the sensor-assay potency score (higher = more potent) in assay [7] was -0.21. In assay [8], TACTCGGGCACCTAGAAGCCAC gave a sensor-assay potency score (higher = more potent) of -1.13.

In the case of TTGAATTTGCAGATGTGCCATC, the sensor-assay potency score (higher = more potent) in assay [9] was -0.566. Sequence TTTCTTGGAATCTTTCTTCAAA gave a sensor-assay potency score (higher = more potent) in assay [9] of -0.0994.

Regarding TAGAAATGGAGAACTGGTCAAA, in [10], the sensor-assay potency score (higher = more potent) is -0.616. On to TTTTGACCTATACAGTTCCTGG, for which the sensor-assay potency score (higher = more potent) in assay [11] is -1.19.

Turning to TTGACATACAAAGCATAGGTGC, in assay [10], the sensor-assay potency score (higher = more potent) was -0.753.

The sequence TTGATCTTCTCCAGCTCCCCCT yielded a sensor-assay potency score (higher = more potent) in assay [12] of -0.672. The same measure, in the same setting: under TAGGATCCATGGGATTTCGGGT stands -1.1; under TTGGATCACTTGGTCTGTGTGC, -0.603. In assay [10], TTTAGTTTGATTGTCTTGTGGG registered a sensor-assay potency score (higher = more potent) of 0.715. In the case of TACTTCTGCTATCTCATCCTTC, the sensor-assay potency score (higher = more potent) in assay [13] came out at 0.117. In turn, AACTTGGTCTTTATTGTCGGGG returned a sensor-assay potency score (higher = more potent) in assay [13] of -0.623. Consider TTGTAGCTCCTGGTCGTGTTGG, for which, in [12], the sensor-assay potency score (higher = more potent) was -0.703. In assay [11], TTCTGGTTGGATTCTATCCAAA had a sensor-assay potency score (higher = more potent) of -1.62. In assay [10], TAGAGGTTGACATACAAAGCAT registered a sensor-assay potency score (higher = more potent) of -0.639. As for TCGTTCTCTATTAAGAACTGGA, in assay [13], the sensor-assay potency score (higher = more potent) is -0.271. TTTTAGTTTGATTGTCTTGTGG displayed a sensor-assay potency score (higher = more potent) in assay [10] of -0.438. For TTCATGGCAAATTGTTTCCCGA, the sensor-assay potency score (higher = more potent) in assay [12] is -0.959. TTTCATTAGCTACTTCTGCTAT showed a sensor-assay potency score (higher = more potent) in [13] of -0.232.

Sequence TTGGTCTGTGTGCTGATGGGCC gave a sensor-assay potency score (higher = more potent) in assay [12] of -0.327. In [11], TTAGAACTCTGTAACCTGCCAC came in with a sensor-assay potency score (higher = more potent) of 0.681.
